Screening results: PubChem, National Center for Advancing Translational Sciences (NCATS)
Marburg entry inh – inhibitors of Marburg virus binding or cell entry; Marburg virus pseudotyped entry inhibition, cell reporter; hit rate 1.8% among 300,000; AID 540276; Potency, µM (doses to about 37.8 µM), without a hit: at the top dose activity change, negative = inhibition, hits mostly inhibitors; calls by dose curve; tested in HEK293 cells; note: potency is the fitted concentration of half-maximal effect; % is set by controls: 0 for no effect and ±100 for the full control effect
Shiga inhibitor – Shiga toxin inhibition. Vero cells, Shiga toxin protein synthesis inhibition reporter. inhibition, % at 38.7 µM. hit rate 9.2% among 290,000; in the data active = inhibition mostly above about 28%, no sharp cut-off; inactive = mostly below about 43%; note: 0% is about no effect
AMA1 RON2 block – disrupts binding of P. falciparum AMA1 to RON2 | AlphaScreen AMA1-biotinylated RON2 peptide binding | Potency, µM (series often up to 58.2 µM), without a hit: top-dose activity change, negative = inhibition, most hits filed as inhibitors | hit rate 0.2% among 360,000 | AID 720542; active = well fitted inhibition curve with a large enough effect; inconclusive = small, poorly fitted or top-dose-only effect; inactive = no such curve, though single readings can be large or run the other way;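 note: potency is the fitted concentration of half-maximal effect; 0% = vehicle wells and -100% = peptide control; nearly all actives have a fitted effect of over 45% in size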
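AMA1 (3D7) with his tag at 25 nM final met compounds first, then biotinylated RON2 peptide at 25 nM; detection used donor plus acceptor beads, 10 µg/mL apiece, read by AlphaScreen after 30 min at room temperature.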
Cycloheximide cs – counter-screen hit for Shiga toxin inhibitors, cycloheximide; cell reporter, cycloheximide protein synthesis inhibition counterscreen; max response, %; hit rate 12% among 300,000; AID 2314; in the data active = max response mostly above about 13%, no sharp cut-off; inactive = mostly below about 14%; note: read at 38.3 µM for the half of the compounds with a filed dose; 0% is about no effect
LASV entry inh – blocks Lassa virus binding to or entry into cells. AID 540256. Potency, µM (highest dose often 37.9 µM), for inactives: at the top dose activity change, negative = inhibition, most hits filed as inhibitors. Lassa virus pseudotype entry inhibition, cell reporter. hit rate 1.2% among 300,000; calls by dose curve; tested in HEK293 cells; note: potency is the fitted concentration of half-maximal effect; % is set by controls: 0 for no effect and ±100 for the full control effect; nearly all actives have a fitted effect of over 50% in size
The depositor's hits bear a star; i = inactive; ? = inconclusive; . = no result shown; + = active, no number; ! = not confirmed by another sample; [ ] = another dose, or the depositor's remark. Shown is part of a subset that was picked to be rich in hits.

SMILES | Marburg entry inh | Shiga inhibitor | AMA1 RON2 block | Cycloheximide cs | LASV entry inh
CCN(CC)S(=O)(=O)c1ccc2oc(C(=O)NCCCN3CCOCC3)c(C)c2c1 | ? | -5.7 | 13.7% | -1.7 | -19.7%
CN1CC(=O)N(CC(=O)Nc2ccc3c(c2)CCC3)C1=O | 10.8%[46.1 µM] | 43.3 | -15.5% | 3.3 | 5.0%
O=C(Nc1ccc2c(c1)OCO2)c1cc(C2CCCCN2S(=O)(=O)Cc2ccccc2)on1 (stereo not given) | . | . | -16.5% | . | .
Cn1c(C(=O)Nc2ccc3c(c2)OCO3)cc2sccc21 | -0.4% | 92.1* | ? | 38.9 | -1.7%
O=C(Nc1ccc2c(c1)CCC2)c1cnn2c1NC(c1ccco1)CC2C(F)(F)F (stereo not given) | 5.9% | 90.0* | 0.0% | 51.8* | -3.1%
COc1ccccc1N=c1sc2ccccc2n1C | -16.9% | 2.5 | -5.1% | 12.8* | -2.1%
CN(C)c1ccc(C=Nc2ccc(N(C)C)cc2)cc1 | ? | 77.6* | ? | 35.9* | ?
CC(=O)Nc1nc(C)c(-c2nc3ccc([N+](=O)[O-])cc3[nH]2)s1 | . | 36.6 | -4.9% | 16.8* | .
O=C(Nc1ccccn1)Nc1ccccc1[N+](=O)[O-] | 19.5%[46.1 µM] | 46.5* | -1.0% | 40.3* | 18.3%[46.1 µM]
O=C(COc1ccc([N+](=O)[O-])cc1)NCCC1=CCCCC1 | 20.5% | 14.9 | 12.0% | 0.2 | -0.2%
Cc1ccc(N2CCN(S(=O)(=O)c3ccc4oc(=O)c5ncn(C)c5c4c3)CC2)c(C)c1 | . | . | . | . | 11.0%[46.1 µM]
CCOC(=O)N1CCN(C(=O)/C=C/c2ccc3c(c2)OCO3)CC1 | 7.4% | 11.8 | 5.1% | -1.5 | -22.5%
Cc1cccc(NC(=O)CN2C(=O)N/C(=C/c3cc(C)n(C(C)C)c3C)C2=O)c1 | ? | 36.8 | 0.0% | -0.7 | ?
c1ccc2c(N3CCNCC3)nsc2c1 | ? | 7.6 | -15.2% | 15.7* | ?
O=[N+]([O-])c1cc(/C=N/N/C(=N/c2ccccn2)c2ccccn2)ccc1O | ? | 123.1* | 9.5% | 34.2* | -22.5%
O=C(/C=C/c1cccc([N+](=O)[O-])c1)NCc1ccccc1 | ? | -9.7 | -9.0% | 6.3 | -21.8%
Cc1ccc(-n2ncc3c2CCCC3NC(=O)CCn2ccnc2C)cc1C (stereo not given) | ? | . | -3.9% | . | -15.2%
CCCOc1ccc(C2C(=O)N(C3CCCCCC3)CC(=O)N2CCC2=CCCCC2)cc1OC (stereo not given) | . | . | . | . | -12.9%[46.1 µM]
O=C(NC1CCCCC1)C(=O)c1c[nH]c2ccccc12 | 4.8% | 69.2* | 1.1% | 32.0* | -22.6%
O=S(=O)(c1ccc(F)cc1)N1CCN(Cc2ccccn2)CC1 | 13.1%[46.1 µM] | 11.8 | 81.2% | -3.4 | 3.5%[46.1 µM]
CC1(C(=O)NS(=O)(=O)c2ccccc2OC(F)(F)F)CCN1C(=O)Cc1ccccc1 (stereo not given) | . | . | 0.7% | . | .
CCCc1c(C)c2ccc(OCC(C)=O)cc2oc1=O | 7.6% | 93.7* | -3.4% | 48.6* | 7.8%
O=C(/C=C/c1ccc(F)cc1)Nc1nc2ccccc2[nH]1 | 18.5% | 77.2* | . | 36.9* | ?
c1ccc(-c2noc(C3CCCCC3)n2)nc1 | -19.0% | 66.0* | -6.8% | 31.6* | ?
Cc1ccc(CNC(=O)C2CCC(CNc3nc(=S)[nH]c4ccccc34)CC2)cc1 (stereo not given) | 3.55µM* | -3.7 | 47.7% | -3.7 | -13.5%
SMILES | Marburg entry inh | Shiga inhibitor | AMA1 RON2 block | Cycloheximide cs | LASV entry inh
Cc1ccc(C(=O)Nc2ccc(C(=O)N/N=C/c3ccncc3)cc2)cc1 | . | 11.9 | . | 18.0 | .
CCc1c(C(=O)Nc2ccccc2C(N)=O)csc1C | . | 37.7 | -0.5% | 30.8* | .
Cc1cccc(NC(=O)Cn2nc(-c3ccccc3)c3cnc4ccccc4c32)c1 | . | . | . | . | -10.8%[46.1 µM]
CC(=O)Nc1cccc(/C(C)=N/NC(=S)NC(C)C)c1 | -16.9% | 67.4* | 22.0% | 28.3* | ?
COc1ccc(C2=CC(=O)CC(C)(C)C2)cc1OC | . | . | 4.5% | . | .
CSc1ccc(C(=O)C2CCCN(C(=O)CCCn3cncn3)C2)cc1 (stereo not given) | . | 38.2 | 7.5% | 10.9* | .
COc1ccc(Cc2c(-c3ccccc3)nc3ccc(Br)cn23)c(C)c1 | . | . | -11.0% | . | .
Cc1ccccc1CN1CCN(C(=O)c2ccco2)CC1 | ? | 36.1 | -29.5% | 33.2* | ?
O=C(NNc1nc2cc3c(cc2s1)OCO3)c1cccc(F)c1 | ? | + | 95.8% | 60.8* | 14.4%
COc1ccc(Nc2nc3ccccc3n3cnnc23)cc1Cl | -28.4%[46.1 µM] | 34.0 | -0.9% | 34.7* | 24.7%[46.1 µM]
O=C(Cn1cnc2nc3c(cc2c1=O)CCCC3)Nc1ccc(F)cc1Cl | . | . | . | . | 20.4%[46.1 µM]
Cc1cc2c(c(=O)o1)C1O[C@](CCCCN3C(=O)c4ccccc4C3=O)(Cc3cc(C#N)ccc31)O2 | . | i | . | -1.5 | .
Cc1cccc(CSCc2ccc(C(=O)O)o2)c1 | . | 24.6 | -10.1% | 15.7* | .
COC(=O)c1ccccc1NC(=O)Cc1nc(-c2ccccc2)sc1-c1ccc(C)cc1 | -14.4% | 35.1* | -3.7% | 32.7* | -0.3%
COc1ccc2ncc3c(-c4ccc(C)c(C)c4)nn(CC(=O)Nc4ccccc4)c3c2c1 | . | . | . | . | -15.6%[46.1 µM]
COCc1cc(N2CCOCC2)nc(-c2ccccc2)n1 | 10µM* | 21.1 | 1.6% | 0.6 | 9.2%
Cc1cccc(-n2ncc3c(N4CCN(c5ccccc5)CC4)ncnc32)c1 | . | . | . | . | -46.5%[46.1 µM]
O=C(Nc1nc(-c2ccc3ccccc3c2)cs1)c1ccc(N2C(=O)CCC2=O)cc1 | 0.4% | -7.0 | -3.0% | -2.8 | 5.0%
Cc1ccc(-c2nc(CS(=O)(=O)CC(=O)Nc3ccc(Br)cc3F)c(C)o2)cc1 | 5.7%[46.1 µM] | . | . | . | 17.9%[46.1 µM]
Cc1cc(=O)n2[nH]c(-c3ccc(Cl)cc3)cc2n1 | ? | 81.7* | 41.9% | 35.6* | 8.9%
Cc1ccccc1Nc1nnc(-c2ccc(C(=O)NCCO)cc2)c2ccccc12 | . | 3.4 | 0.0% | 5.2 | .
CN(C)c1ccc(/C=N/NC(=O)c2sccc2-n2cccc2)cc1 | 18.8%[46.1 µM] | 98.0* | -5.6% | 38.7* | 20.0%
CC(C)(C)C(=O)NN=C1CCC(c2ccccc2)CC1 (stereo not given) | . | 24.0 | 36.4% | 19.1* | .
Cc1nc(NC(=O)c2cccs2)ccc1Br | ? | 105.9* | 0.9% | 54.0* | 6.31µM*
COc1ccc(OC)c(/C(C)=N/Nc2ccc(C(=O)O)cc2)c1 | 20.1%[46.1 µM] | 54.6* | -8.7% | 37.6* | 29.6%[46.1 µM]
CCCC(=O)Nc1ccc2c(c1)nc1n2CCOC1 | ? | 27.1 | 16.8% | -1.5 | ?
Cc1ccc(CC(=O)Nc2cc(C)ccn2)cc1 | . | 17.3 | 14.6% | 15.6 | .
